Measured values as given in ChEMBL document CHEMBL4513156, “CO-ADD screening of NCPRI (Romania) compounds”.
Results with a measured potency or affinity are listed apart.

Assays:
Klebsiella pneumoniae = conditions: Concentration 32 ug.mL-1; ASSAY_TEST Inhibition of Bacterial Growth; detection method Absorption (OD600); MEDIA CAMHB; plate type 384well; NBS; CORNING #3640; time 18 hr
Candida albicans = conditions: 32 ug/mL
Cryptococcus neoformans = conditions: Concentration 32 ug.mL-1; ASSAY_TEST Inhibition of Fungal Growth; detection method Resazurin; Absorption (OD600-OD570); plate type 384well; NBS; CORNING #3640

Q: Which results are given for `O=C(N/N=C1\C[C@@H]2[C@H](COC(c3ccccc3)(c3ccccc3)c3ccccc3)C[C@H](CO)[C@@H]2C1)c1ccncc1`?
A: Inhibition (Klebsiella pneumoniae): 2.31%; Inhibition (Candida albicans): 12.2%; Inhibition (Cryptococcus neoformans): -65.69%

Q: Which results are given for `O=C(ON/N=C/[C@@H]1[C@@H]2C[C@H](Cl)[C@H]1C[C@H]2O)c1ccncc1`?
A: Inhibition (Klebsiella pneumoniae): 14.1%; Inhibition (Candida albicans): 5.82%; Inhibition (Cryptococcus neoformans): -97.88%

Q: Which results are given for `COC(=O)CCCCCC[C@@H]1[C@@H](/C=N/NC(=O)c2ccncc2)[C@H](OC(=O)c2ccccc2)C[C@@H]1O`?
A: Inhibition (Klebsiella pneumoniae): 15.74%; Inhibition (Candida albicans): 0.87%; Inhibition (Cryptococcus neoformans): -95.25%

Q: Which Inhibition (Klebsiella pneumoniae) does the source give for `O=C1C[C@H]2[C@H](/C=N/NC(=O)c3ccncc3)[C@H](C[C@@H]2Cl)O1` here?
A: Its Inhibition is 20.57%.

Q: And the Inhibition (Candida albicans)?
A: Its Inhibition is 3.46%.

Q: What about the Inhibition (Cryptococcus neoformans) of the same compound?
A: Its Inhibition is -80.73%.

Q: How did the Inhibition (Klebsiella pneumoniae) turn out when `COC(=O)CCCCCC[C@@H]1[C@@H](/C=N/NC(=O)c2ccncc2)[C@H](O)C[C@@H]1O` was run?
A: Its Inhibition is 5.87%.

Q: And the Inhibition (Candida albicans)?
A: Its Inhibition is 0.11%.

Q: What about the Inhibition (Cryptococcus neoformans) of the same compound?
A: Its Inhibition is -95.51%.

Q: With `O=C(NN=C[C@H]1[C@@H]2CCO[C@@H]2C[C@@H]1O)c1ccncc1` as the compound, how does the Inhibition (Klebsiella pneumoniae) read?
A: Its Inhibition is 9.72%.

Q: What about the Inhibition (Candida albicans) of the same compound?
A: The Inhibition was 2.27%.

Q: And the Inhibition (Cryptococcus neoformans)?
A: The Inhibition was -54.08%.

Q: With `O=C(N/N=C1/C[C@@H]2[C@@H](C(=O)O)[C@H]1C[C@H]2Cl)c1ccncc1` as the compound, how does the Inhibition (Klebsiella pneumoniae) read?
A: The Inhibition was 18.24%.

Q: And the Inhibition (Candida albicans)?
A: The Inhibition was 7.78%.

Q: And the Inhibition (Cryptococcus neoformans)?
A: The Inhibition was -56.2%.

Q: `O=C(N/N=C1/C2C[C@H]3C(C2CO)[C@H]13)c1ccncc1` (stereo partly drawn) was tested. Which Inhibition (Klebsiella pneumoniae) did it give?
A: The Inhibition was 15.76%.

Q: And the Inhibition (Candida albicans)?
A: The Inhibition was 0.37%.

Q: And the Inhibition (Cryptococcus neoformans)?
A: The Inhibition was -50.92%.

Q: With `CC(C)(C)[Si](C)(C)O[C@H](/C=C/[C@@H]1[C@@H](CC=NNC(=O)c2ccncc2)[C@@H](O)C[C@H]1O[Si](C)(C)C(C)(C)C)CCc1ccccc1` as the compound, how does the Inhibition (Klebsiella pneumoniae) read?
A: The Inhibition was 11.71%.

Q: What about the Inhibition (Candida albicans) of the same compound?
A: The Inhibition was 0.84%.

Q: What about the Inhibition (Cryptococcus neoformans) of the same compound?
A: The Inhibition was -66.75%.

Q: `O=C(NNC(=O)[C@@H]1C[C@H](C(=O)O)[C@@H]2CC=C[C@@H]21)c1ccncc1` was tested. Which Inhibition (Klebsiella pneumoniae) did it give?
A: Its Inhibition is 15.82%.

Q: And the Inhibition (Candida albicans)?
A: Its Inhibition is 1.29%.

Q: And the Inhibition (Cryptococcus neoformans)?
A: The Inhibition was -37.2%.

Q: Which results are given for `O=C(N/N=C/CCCO)c1ccncc1`?
A: Inhibition (Klebsiella pneumoniae): 3.72%; Inhibition (Candida albicans): 0.75%; Inhibition (Cryptococcus neoformans): -50.92%
